Eight compounds from PubChem BioAssay (NCI) can be followed below.

Test systems include SK-MEL-2 melanoma; EKVX NSCLC; SN12C renal; UO-31 renal; TK-10 renal; ACHN renal; CAKI-1 renal; A498 renal; CCRF-CEM leukemia; MOLT-4 leukemia; SR leukemia; RPMI-8226 leukemia; OVCAR-8 ovarian; OVCAR-5 ovarian; OVCAR-4 ovarian; IGROV1 ovarian; OVCAR-3 ovarian; HS 578T breast; NCI/ADR-RES ovarian; SK-OV-3 ovarian.
Holding throughout (assay): NCI-60 one-dose screen, 48 h (100 = growth as untreated, 0 = no growth, -100 = all killed)
Holding throughout (conditions): 10 µM unless noted

The structures appear in SMILES notation. Compounds without any hit were thinned out: in the full panel of roughly 83,000, 20% have a hit.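 Testing used 96-well plates and a 48-hour single-concentration exposure. Example: -40 means 40% of the starting cells died.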 Values without a mark were called inactive. Calls of active or inactive are those of the source. The calls were made as follows: active = growth percent below 10; inactive = the rest.

Turning to `O=C1c2ccccc2-c2c1c1ccncc1c(=O)n2CCCn1ccnc1`, the growth with SK-MEL-2 melanoma is 103%; in the experiment with EKVX NSCLC it was 96.8%; with SN12C renal, 49.1%; in the experiment on UO-31 renal, 19.1%; in the experiment on TK-10 renal, 82.6%; in the experiment with ACHN renal, 0.133% (active). The growth in the experiment on CAKI-1 renal was 49.9%; in the experiment with A498 renal, 80.9%; in the experiment on CCRF-CEM leukemia it was 18.5%; with MOLT-4 leukemia, -12.7% (active); in the experiment on SR leukemia it was -16.2% (active); with RPMI-8226 leukemia, 34.1%. In addition, the growth in the experiment with OVCAR-8 ovarian is 32.9%; with OVCAR-5 ovarian it was 88.5%; in the experiment on OVCAR-4 ovarian it was 72.7%; in the experiment with IGROV1 ovarian, 44.9%; in the experiment on OVCAR-3 ovarian, 67.1%; with HS 578T breast, 60.8%. Besides, the growth in the experiment on NCI/ADR-RES ovarian is 53.6%.
As for `C[C@H]1c2ccccc2CN1CCCOc1cc2c(cc1OCC1CC1)C1(CCCC1)C(N)=N2`, the growth was 54% in the experiment with SK-MEL-2 melanoma; 72.8% in the experiment with EKVX NSCLC; 67.6% in the experiment with SN12C renal; 29.3% in the experiment with UO-31 renal; 92.7% in the experiment with TK-10 renal; 69% in the experiment with ACHN renal. Moreover, the growth in the experiment with CAKI-1 renal was 18.5%; in the experiment with CCRF-CEM leukemia it was 54.6%; in the experiment with MOLT-4 leukemia, 36.4%; in the experiment on SR leukemia, 13.8%; with RPMI-8226 leukemia, 17.6%; in the experiment on OVCAR-8 ovarian, 65.9%. In addition, the growth is 70.5% in the experiment on OVCAR-5 ovarian; 48.8% in the experiment on OVCAR-4 ovarian; 90.2% with SK-OV-3 ovarian; 54.8% in the experiment on IGROV1 ovarian; 76.9% in the experiment on OVCAR-3 ovarian; 56% in the experiment on HS 578T breast. Besides, the growth in the experiment on NCI/ADR-RES ovarian is 68%.
`O=C(Nc1ncc(Cc2ccccc2)s1)c1ccc2c(c1)OCCO2`: the growth was 34.5% with SK-MEL-2 melanoma; 32.6% in the experiment with EKVX NSCLC; 34.5% with SN12C renal; 46.6% in the experiment with UO-31 renal; 38.8% in the experiment with TK-10 renal; 27.3% in the experiment with ACHN renal. The growth in the experiment on CAKI-1 renal was 17.2%; in the experiment on A498 renal it was 2.75% (active); in the experiment on CCRF-CEM leukemia, 13.8%; in the experiment with MOLT-4 leukemia, 6.38% (active); in the experiment with SR leukemia it was 5.84% (active); with RPMI-8226 leukemia, 14.6%. The growth with OVCAR-8 ovarian was 19%; with OVCAR-5 ovarian, 28.5%; with OVCAR-4 ovarian it was 46.3%; with IGROV1 ovarian, 23.4%; in the experiment on OVCAR-3 ovarian, -11.3% (active); in the experiment on HS 578T breast it was 25.1%. The growth in the experiment on NCI/ADR-RES ovarian was 7.95% (active).
In the case of `FC(F)(F)c1cccc(-c2nnn(Cc3cc(-c4cccc(Cl)c4)no3)n2)c1`, the growth with SK-MEL-2 melanoma is 114%; with EKVX NSCLC, 115%; in the experiment with SN12C renal it was 101%; in the experiment on UO-31 renal, 85.7%; in the experiment with TK-10 renal it was 109%; in the experiment with ACHN renal, 107%. Moreover, the growth in the experiment on CAKI-1 renal is 98.9%; with CCRF-CEM leukemia, 96.1%; in the experiment with MOLT-4 leukemia, 107%; in the experiment with SR leukemia, 96.2%; in the experiment with RPMI-8226 leukemia, 102%; with OVCAR-8 ovarian it was 101%. Moreover, the growth was 101% in the experiment on OVCAR-5 ovarian; 116% in the experiment with OVCAR-4 ovarian; 98.8% in the experiment on SK-OV-3 ovarian; 104% in the experiment with IGROV1 ovarian; 114% in the experiment on OVCAR-3 ovarian; 107% with HS 578T breast. In addition, the growth in the experiment with NCI/ADR-RES ovarian was 108%.
For `COc1ccc(/C=C\c2cc(OC)c(OC)c(OC)c2)cc1OCC(=O)Nc1nc2ccccc2s1`, the growth with SK-MEL-2 melanoma is 26.7%; with EKVX NSCLC it was 55.8%; in the experiment on SN12C renal, 34.9%; in the experiment with UO-31 renal, 4.73% (active); in the experiment on TK-10 renal it was 4.64% (active); with ACHN renal, 16.9%. For the same compound, the growth with CAKI-1 renal is 17.6%; with CCRF-CEM leukemia, 35.3%; in the experiment with MOLT-4 leukemia, 6.31% (active); with SR leukemia, 9.4% (active); in the experiment with RPMI-8226 leukemia it was 22.5%; in the experiment on OVCAR-8 ovarian, 19%. For the same compound, the growth in the experiment on OVCAR-5 ovarian is 65%; in the experiment on OVCAR-4 ovarian it was 49.2%; in the experiment on SK-OV-3 ovarian, 30.4%; with IGROV1 ovarian, 3.36% (active); in the experiment with OVCAR-3 ovarian, 0.388% (active); in the experiment with HS 578T breast, 11.3%. For the same compound, in the experiment with NCI/ADR-RES ovarian, the growth was 12.7%.
Regarding `CC(C)=CC(=O)C1C(=O)c2ccccc2C1=O`, the growth was 102% in the experiment with SK-MEL-2 melanoma; 99.4% with EKVX NSCLC; 95.1% in the experiment on SN12C renal; 92.3% in the experiment on UO-31 renal; 108% in the experiment on TK-10 renal; 97.1% with ACHN renal. The growth with CAKI-1 renal was 81%; in the experiment on A498 renal, 87.6%; with CCRF-CEM leukemia it was 98.1%; with MOLT-4 leukemia, 103%; with SR leukemia it was 91.3%; in the experiment with RPMI-8226 leukemia, 103%. Further, the growth in the experiment with OVCAR-8 ovarian was 97.8%; with OVCAR-5 ovarian it was 97.3%; with OVCAR-4 ovarian it was 102%; with IGROV1 ovarian, 70.5%; with OVCAR-3 ovarian, 95.7%; in the experiment on HS 578T breast it was 102%. Further, the growth in the experiment with NCI/ADR-RES ovarian is 108%.
Turning to `CC(=O)O[C@H]1CC[C@@]2(C)C(=CC[C@@H]3[C@@H]2CC[C@]2(C)C(Cl)=C(c4nc5ccc(Cl)cn5c4NC(C)(C)C)C[C@@H]32)C1`, the growth in the experiment with SK-MEL-2 melanoma is 99.9%; in the experiment with EKVX NSCLC, 88.1%; with SN12C renal, 97.7%; in the experiment on UO-31 renal, 86.6%; with TK-10 renal it was 89.3%; in the experiment with ACHN renal it was 92.1%. Besides, the growth was 65.1% in the experiment on CAKI-1 renal; 92.3% in the experiment with CCRF-CEM leukemia; 101% in the experiment on MOLT-4 leukemia; 93% with SR leukemia; 93.9% with RPMI-8226 leukemia; 96.9% in the experiment on OVCAR-8 ovarian. In addition, the growth with OVCAR-5 ovarian is 91.5%; with OVCAR-4 ovarian, 90.3%; in the experiment with SK-OV-3 ovarian, 105%; in the experiment on IGROV1 ovarian it was 87.9%; with OVCAR-3 ovarian, 100%; in the experiment on HS 578T breast it was 85.6%. Also, the growth in the experiment with NCI/ADR-RES ovarian is 95.4%.
Consider `O=C(NC1CCCCCC1)c1ccc2c(=O)n3c(nc2c1)CCCCC3`, for which the growth in the experiment on SK-MEL-2 melanoma was 112%; in the experiment on EKVX NSCLC it was 107%; in the experiment with SN12C renal, 97.8%; with UO-31 renal, 99.8%; with TK-10 renal it was 104%; in the experiment on ACHN renal it was 108%. The growth in the experiment on CAKI-1 renal was 108%; in the experiment with A498 renal, 99.5%; in the experiment on CCRF-CEM leukemia, 98.8%; with MOLT-4 leukemia it was 128%; in the experiment with SR leukemia, 116%; with RPMI-8226 leukemia it was 87%. The growth is 101% in the experiment with OVCAR-8 ovarian; 111% in the experiment on OVCAR-5 ovarian; 76.2% in the experiment on OVCAR-4 ovarian; 94.2% in the experiment on IGROV1 ovarian; 110% with OVCAR-3 ovarian; 83% with HS 578T breast. Moreover, the growth in the experiment with NCI/ADR-RES ovarian was 91.3%.
